20 compounds from ChEMBL document CHEMBL3988442, “University of Dundee, Small-Polar-MMV Screening Library” (2021) can be followed below.

This experiment has as its target T1, Aspartate--tRNA(Asp/Asn) ligase (Mycobacterium tuberculosis (strain ATCC 25618 / H37Rv)) (UniProt P9WFW3).
T1 sequence (whole entry): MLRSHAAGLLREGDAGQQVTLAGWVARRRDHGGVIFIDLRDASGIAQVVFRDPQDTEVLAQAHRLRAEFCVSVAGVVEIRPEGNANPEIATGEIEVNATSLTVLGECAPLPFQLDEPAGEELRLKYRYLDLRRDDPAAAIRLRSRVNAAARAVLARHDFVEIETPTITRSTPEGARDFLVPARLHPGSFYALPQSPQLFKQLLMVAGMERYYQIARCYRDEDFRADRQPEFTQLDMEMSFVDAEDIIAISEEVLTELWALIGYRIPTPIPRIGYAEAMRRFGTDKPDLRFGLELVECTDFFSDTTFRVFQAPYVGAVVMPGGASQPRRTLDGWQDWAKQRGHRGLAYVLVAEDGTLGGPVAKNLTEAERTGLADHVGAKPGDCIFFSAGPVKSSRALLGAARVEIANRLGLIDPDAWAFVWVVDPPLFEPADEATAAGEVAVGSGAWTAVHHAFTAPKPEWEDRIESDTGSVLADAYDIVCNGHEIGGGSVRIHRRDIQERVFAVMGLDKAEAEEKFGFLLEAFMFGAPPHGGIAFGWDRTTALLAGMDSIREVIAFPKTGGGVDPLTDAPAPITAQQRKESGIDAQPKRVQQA
The experiment can be described thus: Assay for Asp RNA synthetase-1 from Mycobacterium tuberculosis. The format is functional. Details: scale not given: in the data most compounds retested in dose-response had high values. Particulars: 30 µM.
For `CC(C)Cc1noc(CN2CCN(c3nccs3)CC2)n1`, the Percent Effect is -4.73%.
As for `CC1CN(Cc2noc(C3CC3)n2)CCN1Cc1nccn1C` (stereo not given), the Percent Effect was -4.25%.
With `Cc1nn(C)c(C)c1NC(=O)CCn1ncc2c(C)cccc21`, the Percent Effect came to 10.1%.
In the case of `CSc1ccccc1CN1CCn2nc(CNC(C)=O)cc2C1`, the Percent Effect turned out to be 6.15%.
As for `CCn1ccnc1CN(C)CC1CCCN1c1cccnn1` (stereo not given), the Percent Effect stood at 7.69%.
As for `Cc1nc2c(c(NC3CC3)n1)CCN(C(=O)C(C)(C)O)CC2`, the Percent Effect was 3.74%.
Under `CC(c1ccc(Cl)cc1)N1CCN(CCS(C)(=O)=O)CC1` (stereo not given) stands -1.84%.
Consider `Cc1nc(C2CCCN(C(=O)c3cccc4c3OCO4)C2)no1` (stereo not given), for which the Percent Effect turned out to be 5.25%.
As to `Cn1cc(-c2nc(CN3CCN(CCO)CC3)cs2)cn1`, the Percent Effect was -2.15%.
`CC(C)c1nc2n(n1)CC(NCc1nnc(C(C)C)o1)CC2` (stereo not given): the Percent Effect is 5.81%.
In the case of `CCc1ncc2c(n1)CN(Cc1nc(-c3ccsc3)no1)CC2`, the Percent Effect is -0.759%.
Take `Cc1noc(C)c1CN1CCN(Cc2ccncc2)c2ncccc2C1`: the Percent Effect was -2.02%.
On to `CCn1ccnc1CN1CCN(CC(=O)NC(C)(C#N)C2CC2)CC1` (stereo not given), for which the Percent Effect is -4.1%.
`c1cc(CNCc2ccnc(N3CCOCC3)c2)c2c(c1)OCCO2`: the Percent Effect stood at 1.9%.
Take `CCc1nnc(CN2CCCC(c3cc(C(F)(F)F)[nH]n3)C2)o1` (stereo not given): the Percent Effect stood at 1.01%.
In the case of `CCc1nc(C2CCCN2C(=O)c2cc(C3CC3)[nH]n2)no1` (stereo not given), the Percent Effect was -7.78%.
With `COc1cccc(CCC2CCCN(C(=O)c3n[nH]c4c3CCC4)C2)c1` (stereo not given), the Percent Effect is 2.06%.
Consider `COc1ccc(CCN2CCc3c(nc(C4CC4)n3C)C2)cc1`, for which the Percent Effect is 4.19%.
Under `Cc1cc(N2CCC(N(C)C(=O)c3ccccc3)CC2)nc(C)n1` stands -5.32%.
As to `O=C(Nc1cccc(Cl)c1)c1nn(C2CCS(=O)(=O)C2)c2c1CCCC2` (stereo not given), the Percent Effect was 6.98%.
